{"source": "PubChem BioAssay AID1671192", "about": "(National Center for Advancing Translational Sciences (NCATS), 2021)", "note": "Records with an inconclusive call do not appear. A number with no mark means an inactive call. Calls follow the shape of the dose curve; as a rule, active = well fitted curve in the direction sought with a large enough effect; inconclusive = small, poorly fitted or top-dose-only effect, or another doubt; inactive = no such curve, though single readings can be large or run the other way."}
{"target": "Polyunsaturated fatty acid lipoxygenase ALOX15 (Homo sapiens) (UniProt P16050)", "sequence (P16050 whole entry, looked up)": "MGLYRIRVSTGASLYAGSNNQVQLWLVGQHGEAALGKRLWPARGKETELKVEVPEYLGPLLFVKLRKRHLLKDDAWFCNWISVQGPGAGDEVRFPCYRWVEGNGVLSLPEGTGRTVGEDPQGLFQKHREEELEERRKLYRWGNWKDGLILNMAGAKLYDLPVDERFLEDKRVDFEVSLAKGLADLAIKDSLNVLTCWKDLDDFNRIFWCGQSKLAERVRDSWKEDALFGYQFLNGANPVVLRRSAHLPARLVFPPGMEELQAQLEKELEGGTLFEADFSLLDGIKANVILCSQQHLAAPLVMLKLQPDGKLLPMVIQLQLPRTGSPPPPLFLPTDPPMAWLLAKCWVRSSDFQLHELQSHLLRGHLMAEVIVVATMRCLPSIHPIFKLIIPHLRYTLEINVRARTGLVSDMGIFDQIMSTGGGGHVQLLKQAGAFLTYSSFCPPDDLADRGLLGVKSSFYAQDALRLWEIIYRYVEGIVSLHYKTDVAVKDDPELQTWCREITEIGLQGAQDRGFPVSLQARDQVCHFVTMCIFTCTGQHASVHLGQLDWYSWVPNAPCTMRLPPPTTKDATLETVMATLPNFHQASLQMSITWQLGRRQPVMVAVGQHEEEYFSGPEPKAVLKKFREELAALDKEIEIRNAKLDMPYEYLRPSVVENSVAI", "assay": "Counterscreen qHTS for inhibitors of human arachidonate 12S-lipoxygenase (ALOX12): ALOX15 Assay; also: 0% is about no effect", "conditions": "purified ALOX15 enzyme activity; series mostly up to 110 µM; activity change, negative = inhibition: at the top concentration", "method_in_brief": "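Purified human ALOX15 (15hLO-1) at 40 nM in 25 mM HEPES, 0.01% Triton X-100, pH 7.5, preincubated with compound 15 min at RT. Then 50 uM arachidonic acid for 30 min; hydroperoxide detected by Fe-xylenol orange as the 573/405 nm absorbance ratio.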"}
{"smiles": "CC(C)CNC(=O)c1cc(C2CC2)nc2onc(C3CCCNC3)c12", "note": "(stereo not drawn)", "activity change, negative = inhibition": "-7.29% [at 146 µM]"}
{"smiles": "O=C1NC(=NC2CCCC2)C2(CCN(CC3CCCCC3)CC2)N1c1cc(F)cc(F)c1", "activity change, negative = inhibition": "-26%"}
{"smiles": "CN1CC(=O)N(C2CCNCC2)Cc2c1ncnc2N1CCC(O)CC1", "activity change, negative = inhibition": "-4.21%"}
{"smiles": "O=C(N1CCCCC1)N1CCN(c2ccc(Cl)nn2)C(=O)C1", "activity change, negative = inhibition": "-15.7% [at 146 µM]"}
{"smiles": "CC(C)NCCN1CCCC1", "activity change, negative = inhibition": "-12.6% [at 343 µM]"}
{"smiles": "O=C1NCc2ccccc2CC12CCN(Cc1c(F)cccc1F)C2", "note": "(stereo not drawn)", "activity change, negative = inhibition": "-9.7%"}
{"smiles": "CCC(CO)Nc1ncnc2c1CN(C1CCCNC1)C(=O)CN2C", "note": "(stereo not drawn)", "activity change, negative = inhibition": "-25.6%"}
{"smiles": "O=C1NCc2ccccc2CC12CCCN2Cc1ccsc1", "note": "(stereo not drawn)", "activity change, negative = inhibition": "-17.1% [at 146 µM]"}
{"smiles": "Cc1ccc(CCN2CCC3(Cc4ccccc4CNC3=O)C2)cc1", "note": "(stereo not drawn)", "activity change, negative = inhibition": "-2.35% [at 146 µM]"}
{"smiles": "CN1CC(=O)N(C2CCCNC2)Cc2c1ncnc2N1CCSCC1", "note": "(stereo not drawn)", "activity change, negative = inhibition": "-29.8%"}
{"smiles": "CCC(CC)Nc1ncnc2c1CN(C1CCCNCC1)C(=O)CN2C", "note": "(stereo not drawn)", "activity change, negative = inhibition": "0.531%"}
{"smiles": "O=C1NCc2ccccc2CC12CCN(Cc1ccc([N+](=O)[O-])cc1)C2", "note": "(stereo not drawn)", "activity change, negative = inhibition": "0.993%"}
{"smiles": "NCC(=O)N1CCC2(CC1)CN(C(=O)Cc1cccc(Cl)c1)CCO2", "activity change, negative = inhibition": "-12.9%"}
{"smiles": "CC(=O)NC1CC2(CCN(C(=O)CCCNC(=O)OC(C)(C)C)CC2)Oc2ccccc21", "note": "(stereo not drawn)", "activity change, negative = inhibition": "7.33%"}
{"smiles": "O=C1NCc2ccccc2CC12CCCN2Cc1cnc2ccccc2c1", "note": "(stereo not drawn)", "activity change, negative = inhibition": "-16.9%"}
{"smiles": "Cc1ccc(CN2CCC3(Cc4ccccc4CNC3=O)C2)cc1", "note": "(stereo not drawn)", "activity change, negative = inhibition": "-27.6% [at 146 µM]"}
{"smiles": "CCOc1cccc(CN2CCCC23Cc2ccccc2CNC3=O)c1", "note": "(stereo not drawn)", "activity change, negative = inhibition": "-5.5%"}
{"smiles": "CC[C@@H](Nc1ncnc2c1CN(C1CCCNCC1)C(=O)CN2C)c1ccccc1", "note": "(stereo partly drawn)", "activity change, negative = inhibition": "-14.8%"}
{"smiles": "N#Cc1ccc(CN2CCC3(CC(c4cccc(C(F)(F)F)c4)=NO3)C2)cc1", "note": "(stereo not drawn)", "activity change, negative = inhibition": "-17.4%"}
{"smiles": "O=C(c1cc(C2CC2)nc2onc(C3CCCN3)c12)N1CCC(F)CC1", "note": "(stereo not drawn)", "activity change, negative = inhibition": "-8.64%"}
{"smiles": "CC(=O)N1Cc2ccccc2CC2(CCCCN2Cc2ccccn2)C1", "note": "(stereo not drawn)", "activity change, negative = inhibition": "12%"}
{"smiles": "O=C(c1ccccn1)N1CCc2nc(C3CC3)nc(-c3ccc(Cl)cc3)c2C1", "activity change, negative = inhibition": "-1.45%"}
{"smiles": "CN1CC(=O)N(C2CNC2)Cc2c(NC3CC3)ncnc21", "activity change, negative = inhibition": "-21.8% [at 146 µM]"}
{"smiles": "O=C(O)CCC(=O)N1Cc2ccccc2CC2(CCCN2CC2CCNC2)C1", "note": "(stereo not drawn)", "activity change, negative = inhibition": "-30.7%"}
{"smiles": "Cc1ccc(-c2ccccc2C=O)cc1Cl", "activity change, negative = inhibition": "-17% [at 146 µM]"}
{"smiles": "CN1CC(=O)N(C2CCNCC2)Cc2c(NCCc3cccc(F)c3)ncnc21", "activity change, negative = inhibition": "-17.2%"}
{"smiles": "CC(C)OCCCNc1ncnc2c1CN(C1CCNC1)C(=O)CN2C", "note": "(stereo not drawn)", "activity change, negative = inhibition": "-18%"}
{"smiles": "COc1cccc(N2C(=O)NC(=NC3CCCCC3)C23CCCN([S+](=O)([O-])c2cccs2)C3)c1", "note": "(stereo not drawn)", "activity change, negative = inhibition": "-28.6%"}
{"smiles": "Cc1ccc2nc(C3CCCN(Cc4ccccc4)C3)[nH]c(=O)c2c1", "note": "(stereo not drawn)", "activity change, negative = inhibition": "2.64% [at 146 µM]"}
{"smiles": "COCCNC(=O)c1cc(C)nc2onc(C3CCCNC3)c12", "note": "(stereo not drawn)", "activity change, negative = inhibition": "-17.9% [at 146 µM]"}
{"smiles": "CC1CCCN(c2ncnc3c2CN(C2CCCNCC2)C(=O)CN3C)C1", "note": "(stereo not drawn)", "activity change, negative = inhibition": "-9.24%"}
{"smiles": "COc1cccc(N2C(=O)NC(=NC3CCCCC3)C23CCN(CC2CC2)CC3)c1", "activity change, negative = inhibition": "-19.5%"}
{"smiles": "CC(C)OCCCNc1ncnc2c1CN(C1CCCNCC1)C(=O)CN2C", "note": "(stereo not drawn)", "activity change, negative = inhibition": "-3.71%"}
{"smiles": "O=Cc1cccc(N2CCN(C(=O)c3ccc4c(c3)OCO4)CC2=O)c1", "activity change, negative = inhibition": "-7.4% [at 146 µM]"}
{"smiles": "CN(C)CCCC(=O)N1Cc2ccccc2CC2(CCCCN2Cc2ccccc2)C1", "note": "(stereo not drawn)", "activity change, negative = inhibition": "-19.7%"}
{"smiles": "O=C(c1ccccc1)N1CCCC2(CC(c3cccnc3)=NO2)C1", "note": "(stereo not drawn)", "activity change, negative = inhibition": "-15.9% [at 146 µM]"}
{"smiles": "Nc1ccc(CN2CCCC3(Cc4ccccc4CNC3=O)C2)cc1", "note": "(stereo not drawn)", "activity change, negative = inhibition": "5.49% [at 146 µM]"}
{"smiles": "O=C(O)c1cccc(-c2ccc(OC(F)(F)F)cc2)c1", "activity change, negative = inhibition": "0.598% [at 146 µM]"}
